The values below come from PubChem BioAssay AID1851 (National Center for Advancing Translational Sciences (NCATS), 2009).

The structures appear in SMILES notation. The whole screen tested about 16,000 compounds, of which about 4,000 (25%) were called active. Inconclusive results (about 26%) are left out. Not all results are given here. Unmarked numbers belong to inactive results. Calls come from the whole dose curve; as a rule, active = well fitted curve in the direction sought with a large enough effect; inconclusive = small, poorly fitted or top-dose-only effect, or effect the other way; inactive = no such curve, though single readings can be large or run the other way. Square brackets hold non-standard residues; d marks the D form. Peptide text beside a SMILES is read from it. * marks the point of attachment. ξ: configuration not given here. Cbz = O=C(OCc1ccccc1)*; ξA = CC(N)C(=O)O
% is set by controls: 0 for no effect and ±100 for the full control effect.

In the experiment the target is Cytochrome P450 2C9 (Homo sapiens) (UniProt P11712). Kind of experiment: Cytochrome panel assay with activity outcomes. The settings on record: recombinant CYP, pro-luciferin dealkylation, luminescence, p450-cyp2c9; series mostly up to 57.1 µM; activity, negative = inhibition: at the top concentration.
Cytochrome P450 2C9 (Homo sapiens), sequence (P11712 whole entry, looked up): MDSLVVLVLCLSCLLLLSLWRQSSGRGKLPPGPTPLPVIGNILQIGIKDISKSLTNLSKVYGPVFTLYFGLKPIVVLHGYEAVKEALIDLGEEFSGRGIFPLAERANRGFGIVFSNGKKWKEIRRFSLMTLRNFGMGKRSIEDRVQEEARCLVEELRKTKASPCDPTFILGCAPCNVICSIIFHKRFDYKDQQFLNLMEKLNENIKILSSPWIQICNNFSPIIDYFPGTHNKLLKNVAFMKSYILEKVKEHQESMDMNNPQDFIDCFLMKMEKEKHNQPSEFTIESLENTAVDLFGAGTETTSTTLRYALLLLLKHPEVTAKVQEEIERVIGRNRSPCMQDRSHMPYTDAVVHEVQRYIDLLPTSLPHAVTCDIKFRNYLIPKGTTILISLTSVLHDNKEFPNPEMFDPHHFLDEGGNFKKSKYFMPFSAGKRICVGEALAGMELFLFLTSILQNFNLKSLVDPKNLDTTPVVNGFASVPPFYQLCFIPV
Usually AC50 stands for the concentration giving half of the maximal activity seen. Regarding `CCCC(=O)N1c2ccccc2C(N(C(C)=O)c2ccccc2)CC1C` (centres undefined), the AC50 was 3.98 µM (active).
Turning to `O=c1c(-c2ccccc2)nc2cnc(N3CCOCC3)nc2n1C[C@H]1CCCO1`, the “activity, negative = inhibition” value is -7.43%.
As to `CCn1c(CCCc2nc3c([nH]2)c(=O)n(C)c(=O)n3C)nc2c1c(=O)n(C)c(=O)n2C`, the “activity, negative = inhibition” value was 6.37% [at 11.4 µM].
As to `O=C(O)C1CCCCC1C(=O)Nc1ccccc1Cl` (centres undefined), the “activity, negative = inhibition” value was -11.3%.
The same measure, in the same setting: the value for `O=C1c2c(O)cc(O)cc2O[C@@H](c2ccc(O)c(O)c2)[C@H]1O` was -23.7%.
In the case of `Nc1nc(-c2cccnc2)cc(-c2cc(-c3cccnc3)nc(N)n2)n1`, the “activity, negative = inhibition” value was -11.2% [at 11.4 µM].
With `O=C(O)/C(Cc1ccc([N+](=O)[O-])cc1)=N/O`, the activity, negative = inhibition was -14.2% [at 11.4 µM].
Turning to `COc1ccccc1NC(=O)COC(=O)c1ccc(S(=O)(=O)NCc2ccco2)cc1`, the AC50 is 0.398 µM (active).
Regarding `Cn1cccc1C(=O)N1CCC2(CCCN(c3ccc(-c4ccccc4)cc3)C2)CC1`, the AC50 was 15.8 µM (active).
`CN=C1S/C(=C\c2ccc(Sc3ccc(Cl)cc3)o2)C(=O)N1C`: the AC50 was 1.26 µM (active).
Regarding `Cc1cc(NC(=O)CN2C(=O)NC(C)(c3ccc(OC(F)F)cc3)C2=O)no1` (centres undefined), the “activity, negative = inhibition” value was -3.66%.
The same measure, in the same setting: in the case of `COC(=O)C(NC(=O)c1ccccc1)=C1C=C(C)OC(C)=C1` it was -8.95%; in that of `CC(C)(C)c1ccc(O)c(CN(Cc2c(O)ccc3ccccc23)C2CCCCC2)c1`, -19% [at 11.4 µM].
For `O=C(O)c1cc2ccccc2c(S(=O)(=O)O)c1O`, the activity, negative = inhibition is 10.7% [at 11.4 µM].
Take `Nc1cc(C(=O)O)[nH]c(=O)n1`: the activity, negative = inhibition was 7.9% [at 11.4 µM].
As for `[O-][N+](CCO)(CCO)c1ncnc2nc[nH]c12`, the activity, negative = inhibition was 27.7% [at 11.4 µM].
The same measure, in the same setting: in the case of `O=C(Nc1c(C(=O)N2CCCCC2)cnn1-c1ccccc1)c1ccco1` it was -26.3%.
With `CCCCNC(=O)CN1C(=O)NC2(CCCc3ccccc32)C1=O` (centres undefined), the AC50 was 2.24 µM (active).
Regarding `COc1ccccc1CNc1ncnc2ccc(-c3ccc(C(=O)N(C)C)cc3)cc12`, the “activity, negative = inhibition” value is 0.573% [at 2.29 µM].
As to `O=C(Nc1cccc2[nH]ncc12)c1ccc(F)cc1`, the “activity, negative = inhibition” value was -3.46%.
As for `COc1ccccc1-c1nc(NCc2ccccc2)c2ccccc2n1`, the activity, negative = inhibition was 16.9% [at 2.29 µM].
Consider `COc1ccc(C(=O)N2CCC3(CCN(Cc4cc(C(F)(F)F)cc(C(F)(F)F)c4)CC3)CC2)cc1`, for which the “activity, negative = inhibition” value was 13%.
In the case of `O=C(OCC(=O)c1cccs1)c1cccc(C(=O)OCC(=O)c2cccs2)n1`, the AC50 is 8.91 µM (active).
Consider `CNC(=O)[C@@H]1O[C@@H](n2cnc3c(NCc4ccc(N)cc4)ncnc32)[C@@H](O)[C@H]1O`, for which the “activity, negative = inhibition” value was 6.6%.
In the case of `COc1ccc(CC(=O)Nc2cccc(/C(C)=N/NC(=O)c3cccc([N+](=O)[O-])c3)c2)cc1`, the AC50 was 1.58 µM (active).
As to `COc1ccc(O[C@H]2C=C[C@@H](c3ccccc3)O[C@@H]2CON=C(C)C)cc1`, the activity, negative = inhibition was 11.9% [at 11.4 µM].
For the compound `C#C[C@]1(O)CC[C@@H]2[C@H]3CCC4=CCCC[C@@H]4[C@@H]3CC[C@@]21C`, the AC50 was 10 µM (active).
Regarding `Cc1c(C2CCN(CCc3ccccc3)CC2)noc1-c1ccc(Cl)cc1`, the “activity, negative = inhibition” value was -12.1%.
Take `O=C(O)[C@H]1CN[C@H](C(=O)O)C1`: the “activity, negative = inhibition” value is 0.543%.
On to `O=C(O)[C@H]1C[C@H](C(=O)O)N1`, for which the “activity, negative = inhibition” value is 24.8%.
Take `COC(=O)CNC(=O)C(C)NC(=O)CNC(=O)OCc1ccccc1` (stereo not drawn) (Cbz-Gly-[ξA]-Gly-OMe): the “activity, negative = inhibition” value was -11.6%.
`Cc1sc2nc(SCC(=O)C(C)(C)C)n(Cc3ccco3)c(=O)c2c1C`: the AC50 was 1.58 µM (active).
Regarding `COc1cc2c3c(c1OC)C1(C=CC(=O)C=C1)CC3N(C(=O)c1ccccc1)CC2` (centres undefined), the AC50 is 3.16 µM (active).
Turning to `O=C1CC(c2cccs2)c2cc3c(cc2N1)OCO3` (centres undefined), the half-maximal activity concentration (AC50) was 15.8 µM (active).
Turning to `CCCOc1ccc(N2C(=O)CC(S/C(N)=N/N=C(\C)c3cccs3)C2=O)cc1` (centres undefined), the AC50 is 4.47 µM (active).
Take `CN(C)c1ccc(-c2cncnc2-n2ccnc2)cc1`: the activity, negative = inhibition is 15.2% [at 2.29 µM].
Consider `Cc1sc(NC(=O)c2ccc(OCC(C)C)cc2)c(C(N)=O)c1-c1ccc(Cl)cc1Cl`, for which the AC50 is 0.562 µM (active).
With `CCOC(=O)C(C)CC(C)C(=O)N1CCOCCN(C(=O)C(C)CC(C)C(=O)OCC)CCOCC1` (centres undefined), the “activity, negative = inhibition” value is -27.1%.
In the case of `O=C(N/N=C/C=C/c1ccccc1)c1cc2c(ccc3ccccc32)o1`, the AC50 entry was “inactive”.
Turning to `COc1ccccc1C(c1nnnn1C(C)(C)C)N1CCCc2ccccc21` (centres undefined), the AC50 is 3.98 µM (active).
On to `O=C(NC12CC3CC(CC(C3)C1)C2)N1CCN(c2nc(-c3ccccc3)cs2)CC1`, for which the AC50 was 12.6 µM (active).
With `CC(C)CN1CC[C@@]2(CCCN(C(=O)c3cnccn3)C2)C1`, the “activity, negative = inhibition” value was -8.06%.
Consider `Nc1nc(-c2ccc3ccccc3c2)cc(-c2cc(-c3ccc4ccccc4c3)nc(N)n2)n1`, for which the activity, negative = inhibition is 8.18% [at 11.4 µM].
Still for that read-out and setting: in the case of `Cc1ccc(S(=O)(=O)O[C@H]2C[C@@H](C(C)(C)C)CC[C@@H]2c2ccccc2)cc1` it was 5.88% [at 11.4 µM]; in that of `CN[C@H](CC(=O)O)C(=O)O`, 11.3%.
Regarding `CN(C)CCO[C@@H](c1ccc(Cl)cc1)c1ccccn1`, the activity, negative = inhibition is -11.5% [at 25.6 µM].
As for `Cc1cccc(NC(=O)CSc2nc3nc(C)cc(C)c3c(=O)[nH]2)c1`, the AC50 is 7.94 µM (active).
As for `O=C(CCNC(=O)c1ccccc1)OCN1C(=O)c2ccccc2C1=O`, the “activity, negative = inhibition” value was -12.5%.
In the case of `CN1C(=O)/C(=C\c2ccccc2)Sc2ccc(C(=O)N3CCN(c4ccccn4)CC3)cc21`, the AC50 is 11.2 µM (active).
